Data on twelve compounds can be found in PubChem BioAssay (EPA / NIEHS).

A word on the AC50: it is the midpoint of the concentration-response curve, whichever way the signal moves.

Where “and” joins values, the source holds several entries; their conditions need not be identical. Identical values can stand only once. Inconclusive results are not listed. Calls of active or inactive are those of the source. The calls were made as follows: active = hit-call score of the fitted dose curve at least 0.9, where 1 is the maximum; inconclusive = response in the unintended direction; inactive = score below 0.9.

In this assay the target is human Beta-secretase (BACE), BACE1 (gene 23621) (UniProt P56817). As to the kind of experiment: NVS_ENZ_hBACE: NovaScreen (NVS) Enzymatic Assay for human Beta-secretase (BACE) (AID 2283140).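 Also: hits are inhibitors that reduce fluorescent substrate signal versus DMSO.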 The protocol: NVS_ENZ_hBACE is a biochemical, single-readout assay that uses extracted gene-proteins from SF9 in a cell-free assay. Measurements were taken 1 hour after chemical dosing in a 96-well plate.NVS_ENZ_hBACE is one of one assay component(s) measured or calculated from the NVS_ENZ_hBACE assay. It is designed to make measurements of enzyme activity, a form of enzyme reporter, as detected with fluorescence intensity signals by Fluorescence technology.Data from the assay component NVS_ENZ_hBACE was analyzed into 1 assay endpoint. This assay endpoint, NVS_ENZ_hBACE, was analyzed in the positive analysis fitting direction relative to DMSO as the negative control and baseline of activity. Using a type of enzyme reporter, loss-of-signal activity can be used to understand changes in the enzymatic activity as they relate to the gene BACE1. Furthermore, this assay endpoint can be referred to as a primary readout, because […]. To generalize the intended target to other relatable targets, this assay endpoint is annotated to the protease intended target family, where the subfamily is aspartate protease.
Chain of human Beta-secretase (BACE), BACE1 (gene 23621) (P56817 whole entry, looked up): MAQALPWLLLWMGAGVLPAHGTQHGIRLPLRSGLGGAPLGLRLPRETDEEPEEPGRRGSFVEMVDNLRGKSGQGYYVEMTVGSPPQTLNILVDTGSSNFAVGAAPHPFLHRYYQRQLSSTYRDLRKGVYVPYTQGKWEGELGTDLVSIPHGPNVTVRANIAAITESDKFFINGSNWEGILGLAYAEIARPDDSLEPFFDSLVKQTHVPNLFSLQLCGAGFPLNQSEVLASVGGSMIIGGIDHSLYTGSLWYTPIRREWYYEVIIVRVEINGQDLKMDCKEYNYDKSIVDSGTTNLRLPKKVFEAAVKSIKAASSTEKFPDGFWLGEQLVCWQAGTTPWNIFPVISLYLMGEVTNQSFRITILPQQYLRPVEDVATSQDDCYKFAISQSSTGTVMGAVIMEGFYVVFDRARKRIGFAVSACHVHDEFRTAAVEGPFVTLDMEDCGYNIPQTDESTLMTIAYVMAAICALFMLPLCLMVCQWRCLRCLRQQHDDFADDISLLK
Binding assays used specific radioligands (tritiated, iodinated) with non-radioactive competitive displacement ligands in agonist or antagonist protocols (as indicated) and various reference compounds and inhibitors to titrate specific binding to receptors and transporters. Most enzyme assays (CYPs, kinases, phosphatases, proteases, HDACs) used recombinant protein and specific substrates (fluorescence mostly, some colorimetric and radioactive) and inhibitors, followed by a biochemical separation of substrate and product. All assays for the biochemical HTS were initially run in duplicate at a single concentration (10 uM for CYP450 assays and 25 uM for all others). […] Each assay was run with positive and negative controls, and concurrent controls on every plate. The follow-up (secondary) screen tested active chemical-pairs in concentration series, as well as a few additional assays not tested in the primary screen, some selected negative inactives, and several cases re-run in the concentration series for confirmatory purposes.
As to `C#CCOS(=O)OC1CCCCC1Oc1ccc(C(C)(C)C)cc1` (configuration not stated), the AC50 was 14.8 µM (active).
With `C=CCC1=C(C)C(OC(=O)C2C(C=C(C)C)C2(C)C)CC1=O` (configuration not stated), the call was inactive.
Same read-out and setting: to `Cc1c(F)c(F)c(COC(=O)C2C(/C=C(\Cl)C(F)(F)F)C2(C)C)c(F)c1F` (configuration not stated) belongs “inactive”; to `CNC(=S)S`, “inactive”; to `CCCCOC(=O)c1ccccc1C(=O)OCCCC`, “inactive”.
Same read-out and setting: in the case of `CC(C)Oc1cc(-n2nc(C(C)(C)C)oc2=O)c(Cl)cc1Cl` it was “inactive”.
As for `O=C(Nc1ccccc1)Nc1ccnc(Cl)c1`, the AC50 was 5.29 µM (active).
Still for that read-out and setting: to `COC(=O)N(OC)c1ccccc1COc1ccn(-c2ccc(Cl)cc2)n1` belongs 11.6 µM (active); to `COc1ccc(C(c2ccc(OC)cc2)C(Cl)(Cl)Cl)cc1`, 33.9 µM (active).
For `Cc1ccc(-c2c(Cl)nc(C#N)n2S(=O)(=O)N(C)C)cc1`, the call was inactive.
In the case of `CCOP(=S)(OCC)SCn1c(=O)oc2cc(Cl)ccc21`, the concentration at half-maximal activity (AC50) is 14.4 µM (active).
The same measure, in the same setting: to `COC(=O)C(C)Oc1ccc(Oc2ccc(Cl)cc2Cl)cc1` (configuration not stated) belongs 5.69 µM (active) and 16.3 µM (active) and 5.37 µM (active).
